Pol beta inh: DNA polymerase beta (human) inhibition | P06746 | Pol beta primer extension/strand displacement, fluorescence kinetic | Potency, µM (doses to about 114 µM), without a hit: at the top dose activity change, negative = inhibition, usual class: inhibitors | 340,000 compounds, 1.3% hits | AID 485314; also: potency is read from the fitted curve at half-maximal effect; % is scaled to controls: 0 for no effect and ±100 for the full control effect
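Human Pol beta at 10 nM; strand-displacement substrate 50 nM final. Compound exposure 15 min at room temperature before start, reaction 10 min at room temperature.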
PI5P4K alpha inh: blocks human PI5P4K alpha kinase activity; P48426; PI5P4Kalpha enzyme, ADP-Glo luminescence, 60 min; active compounds read low; max response, %; 330,000 compounds, 1.2% hits; AID 652105; active = max response of -50% or lower; inconclusive = between -30% and -50%; inactive = -30% or higher; also: value at the top dose of about 77 µM; % is scaled to controls: 0 for no effect and ±100 for the full control effect
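Compounds were pin-transferred onto PI5P4Kalpha and substrate in HEPES pH 7.4 buffer with EGTA, CHAPS and 5% DMSO. ATP (5 microM final) started the reaction, which ran 60 minutes at room temperature before ADP-Glo detection.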
WRN helicase inh: blocks human WRN helicase; Q14191; 360,000 compounds, 0.46% hits; WRN helicase unwinding, fluorescent forked duplex, kinetic; AID 651768; Potency, µM (series often up to 114 µM), inactives show at the highest dose activity change, negative = inhibition, hits mostly inhibitors; also: potency is read from the fitted curve at half-maximal effect; % is scaled to controls: 0 for no effect and ±100 for the full control effect; nearly all actives have a fitted effect of over 55% in size
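WRN at 20 nM final preincubated with compound 15 min at room temperature; reaction started with 100 nM fluorophore/quencher forked duplex oligonucleotide and 2 mM ATP final. Unwinding followed kinetically by red fluorescence (ex 525, em 598 nm).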
Pol eta inh: inhibitors of human DNA polymerase eta; 390,000 compounds, 1.2% hits; Potency, µM (top dose mostly 114 µM), inactives show at the highest dose activity change, negative = inhibition, actives largely listed as inhibitors; recombinant Pol eta, fluorescent DNA replication assay; also: potency is read from the fitted curve at half-maximal effect; % is scaled to controls: 0 for no effect and ±100 for the full control effect
Target sequence (Q9Y253 whole entry, looked up): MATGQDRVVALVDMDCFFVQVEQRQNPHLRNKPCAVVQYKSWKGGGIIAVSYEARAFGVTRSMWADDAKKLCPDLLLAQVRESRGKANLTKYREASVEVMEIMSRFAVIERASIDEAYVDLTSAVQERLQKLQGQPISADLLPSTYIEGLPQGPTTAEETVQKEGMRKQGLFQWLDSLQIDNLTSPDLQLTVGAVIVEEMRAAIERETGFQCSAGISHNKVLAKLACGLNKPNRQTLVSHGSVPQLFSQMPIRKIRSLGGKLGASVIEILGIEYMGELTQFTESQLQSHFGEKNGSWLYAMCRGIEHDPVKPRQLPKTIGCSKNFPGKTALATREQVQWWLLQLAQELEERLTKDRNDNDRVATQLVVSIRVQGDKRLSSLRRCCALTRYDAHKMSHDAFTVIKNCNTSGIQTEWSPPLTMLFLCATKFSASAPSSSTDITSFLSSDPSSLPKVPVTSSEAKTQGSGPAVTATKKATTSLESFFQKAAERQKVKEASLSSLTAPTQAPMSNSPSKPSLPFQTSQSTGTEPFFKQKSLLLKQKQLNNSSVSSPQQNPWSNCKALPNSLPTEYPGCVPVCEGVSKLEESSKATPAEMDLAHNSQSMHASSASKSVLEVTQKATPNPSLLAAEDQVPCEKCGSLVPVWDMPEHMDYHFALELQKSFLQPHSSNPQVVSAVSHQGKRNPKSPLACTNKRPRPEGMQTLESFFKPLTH
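Fluorescent replication assay: 50 nM final substrate added after a 15 min room-temperature compound preincubation with 10 nM enzyme. Signal taken at 0 min and again at 10 min.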
POLI inh: inhibitors of human DNA polymerase iota. Q9UNA4. Pol iota fluorescent replication assay, 10 min. Potency, µM (top dose mostly 115 µM), for inactives: top-dose activity, negative = inhibition, most hits filed as inhibitors. 390,000 compounds, 1% hits. AID 588590; also: potency is read from the fitted curve at half-maximal effect
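Pol iota at 10 nM preincubated 15 min with compounds at room temperature; reaction started with fluorescent substrate, 50 nM final. Fluorescence read kinetically at 0 and 10 min; buffer-only wells as negative control.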
Pol kappa inh: inhibitors of human DNA polymerase kappa; AID 588579; Q9UBT6; Potency, µM (doses to about 107 µM), for inactives: at the top dose activity, negative = inhibition, actives largely listed as inhibitors; 400,000 compounds, 0.53% hits; purified Pol kappa, fluorescent DNA synthesis assay, 10 min; also: potency is read from the fitted curve at half-maximal effect; % is scaled to controls: 0 for no effect and ±100 for the full control effect
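Here, compound and 10 nM enzyme are combined for 15 min at room temperature; adding 50 nM substrate (final) starts DNA synthesis, tracked by fluorescence at 0 and 10 min against buffer-only wells.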
PGK validate: blocks T. brucei phosphoglycerate kinase; shares compounds with Pol kappa inh; TbPGK coupled GAPDH assay, Kinase-Glo luminescence; Potency, µM (series often up to 57.5 µM), for the others: at the top dose activity change, negative = inhibition, most hits filed as inhibitors; 500 compounds, 79% hits; AID 686980; also: potency is read from the fitted curve at half-maximal effect; % is scaled to controls: 0 for no effect and ±100 for the full control effect; nearly all actives have a fitted effect of over 65% in size
Pol iota confirm: Confirm cherry-picked inhibitors of human polymerase iota; shares compounds with Pol kappa inh; Pol iota primer extension, TAMRA/BHQ fluorescence; Potency, µM, actives largely listed as inhibitors; 1,500 compounds, 77% hits; AID 720496; also: potency is read from the fitted curve at half-maximal effect
Active calls of the source: *; ? = inconclusive; · = no result shown; [ ] = another dose, or the depositor's remark. An excerpt weighted towards active compounds, which were near 2.8% of everything screened. Unless noted, calls follow the shape of the dose curve; as a rule, active = well fitted curve in the direction sought with a large enough effect; inconclusive = small, poorly fitted or top-dose-only effect, or another doubt; inactive = no such curve, though single readings can be large; an effect the other way counts as inactive or inconclusive.

SMILES | Pol beta inh | PI5P4K alpha inh | WRN helicase inh | Pol eta inh | POLI inh | Pol kappa inh | Pol iota confirm | others
Cc1ccc2oc(-c3cccc(NC(=O)COc4ccc(Cl)cc4)c3C)nc2c1 | · | · | · | · | -23% | -6% | ·
O=C(COC(=O)c1ccccc1[N+](=O)[O-])c1ccc2c(c1)OCO2 | · | -20 | -26% | ? | 41% | -10% | · | PGK validate=9.2µM*
CC1=Nc2ccccc2N=C(NC(=O)c2ccccc2)C1c1ccccc1 (stereo unspecified) | 23% | 4 | ? | -16% | 31% | -5% | ·
COc1cc(OC)c2c(=O)c(O)c(-c3ccc(OC)c(OC)c3)oc2c1 | · | · | · | · | · | -11%[60.1 µM] | ·
O=C(NCCc1ccc(Cl)cc1)C(=O)NCC(c1ccco1)S(=O)(=O)c1ccc(Cl)cc1 (stereo unspecified) | -22% | · | · | -15% | 6% | 0%[60.1 µM] | ·
O=C1c2ccccc2C(=O)N1c1nccs1 | · | -2 | -2% | -2% | -20% | -7% | ·
CCN1CCN(Cc2ccc(NC(=O)c3cc(NC(=O)N4CCNC4=O)cc(OC)c3)cc2C(F)(F)F)CC1 | 4% | 0 | 10% | -1% | 22% | 4% | ·
CC(=O)Nc1sc2c(c1-c1nc3ccccc3s1)CCN(C)C2 | · | · | · | · | · | · | 38*
COc1ccc(NC(=O)Cc2cccs2)cc1S(=O)(=O)N1CCCCC1 | · | 3 | -11% | -20% | 72% | -4% | ·
O=C1/C(=C/c2cccnc2)SC(=S)N1CC1CCCO1 (stereo unspecified) | 26% | -7 | -6% | -3% | 104% | -14% | ·
C#C[C@]1(O)CC[C@@H]2[C@H]3CCC4=CC(=O)CC[C@H]4[C@H]3C(=C)C[C@@]21CC | · | · | · | · | · | -8%[19.4 µM] | ·
N=c1ccn(Cc2c(Cl)cccc2Cl)cc1 | -1% | 0 | 14% | -12% | 141% | ? | ·
Cn1c(CNC(=O)CSc2nc(-c3cccc(Cl)c3)nc3cc(=O)[nH]n23)nc2ccccc21 | ? | · | · | -11% | ? | -28% | ·
Nc1nc(N2CCN(C(=O)c3ccco3)CC2)nc2ccc(Br)cc12 | -10% | -30 | -5% | -22% | 0% | -1% | · | PGK validate=?
Cc1cc(C)c(NC(=O)Cn2nnc(S(=O)(=O)c3ccc(C)c(C)c3)c2N)c(C)c1 | 10µM* | · | · | -29% | 79µM* | ? | ?
Nc1nnnn1/N=C/c1ccccc1 | 46% | 2 | -7% | -17% | -12% | -15% | ·
CCN(CC)Cc1ccc(Nc2ccnc3cc(Cl)ccc23)cc1O | · | · | · | · | · | -15%[60.1 µM] | ·
Cc1cccc(NC(=O)c2cc3c(=O)n4ccccc4nc3s2)c1 | 7.1µM* | -5 | ? | 45µM* | ? | 1% | 67*
O=C1c2ccccc2-c2nnc(-c3ccccc3)cc21 | 26% | -11 | -3% | -5% | ? | 5% | · | PGK validate=12µM*
O=C(Cc1cccc(NC(=O)C2CCN(S(=O)(=O)c3cccc([N+](=O)[O-])c3)CC2)c1)Nc1cccc(C(=O)N2CCCCC2)c1 | · | -18 | 5% | -5% | 4% | -1% | ·
Cc1cccc(NC(=O)C(NS(=O)(=O)c2ccc3c(c2)CCC(=O)N3)c2ccccc2)n1 (stereo unspecified) | 21% | · | 9% | -3% | -5% | -11% | ·
Cc1ccc(-n2ncc(C#N)c2N)cc1 | 14% | 2 | -9% | -8% | ? | -8% | ·
CC(C)CCN1C(=O)c2ccc(C(=O)Nc3ccc(O)cc3C(=O)O)cc2C1=O | 37% | -27 | -11% | -11% | 19% | -15% | ·
O=C(COC(=O)/C=C/c1ccco1)Nc1cc(S(=O)(=O)N2CCOCC2)ccc1Cl | · | -5 | -2%[11.6 µM] | ? | 50µM* | ? | · | PGK validate=?
Cc1cc(=O)[nH]c(N/N=C/c2ccc(OC(=O)c3ccco3)cc2)n1 | -9% | -7 | ? | 50µM* | 14% | 9% | ?
SMILES | Pol beta inh | PI5P4K alpha inh | WRN helicase inh | Pol eta inh | POLI inh | Pol kappa inh | Pol iota confirm | others
C[C@H](CO)N1C[C@H](C)[C@H](CN(C)Cc2cncnc2)Oc2cc(Br)ccc2S1(=O)=O | · | -5 | 2% | -11% | · | · | ·
CCCc1noc(-c2ccc(NCc3ccc(C)cc3)c([N+](=O)[O-])c2)n1 | 0% | · | · | -2% | 22% | 6% | ·
O=C(c1ccccc1)c1cc2ccc(O)cc2oc1=O | 22% | · | -1% | 8% | -5% | -5% | · | PGK validate=15µM*
COc1cc(OCc2ccc(C)cc2)ccc1CNC[C@H]1O[C@@H](n2cnc(C(N)=O)n2)[C@H](O)[C@@H]1O | · | 15 | -1% | -5% | ? | -7% | ·
COc1ccccc1CCNC(=O)c1cc(-c2ccncc2)nc2ccc(Br)cc12 | -14% | ? | -2%[11.6 µM] | 45µM* | 42% | -26% | ?
C/C=C\C=C/C(=O)Nc1cccc(C2=NOC3(C2)C[C@H](C(N)=O)N(C(=O)c2ccc(OC)cc2)C3)c1 (stereo partly specified) | -1% | ? | -19%[11.6 µM] | 20µM* | 25µM* | ? | ?
Cc1noc(NS(=O)(=O)c2ccc(NC(=O)CSc3nc4ccccc4[nH]3)cc2)c1C | -7% | · | -28% | -11% | -3% | -6% | ·
Cc1cc(=O)oc2cc(NC(=O)COc3ccccc3[N+](=O)[O-])ccc12 | · | -12 | -35%[11.6 µM] | ? | ? | -19% | ?
COc1ccc(-c2cc3ccccc3oc2=O)cc1NC(=O)c1ccc(Br)o1 | ? | -12 | -10%[11.6 µM] | 11µM* | ? | 8% | ?
CC1OC(Oc2c(-c3cc(O)c(O)c(O)c3)oc3cc(O)cc(O)c3c2=O)C(O)C(O)C1O (stereo unspecified) | 14µM* | ? | -3%[11.6 µM] | ? | ? | 50µM* | ?
CCOc1ccc(NC(=O)c2cc3c(n(-c4ccc(OC)cc4)c2=O)CC(C)(C)CC3=O)cc1 | 3% | · | · | -3% | -28% | -2% | ·
Cc1ccc(S(=O)(=O)N/N=C\c2ccc3c(c2)OCO3)c(C)c1 | -16% | -1 | 0% | -19% | 45% | -18% | ·
Cc1cccc(C)c1NS(=O)(=O)c1ccc2c(c1)[C@H]1C=CC[C@H]1[C@@H](c1ccc(Cl)cc1)N2 | ? | · | · | 5% | -17% | -12% | ·
N#Cc1ccc(CN2CCN(C(=O)CCNS(=O)(=O)c3ccc(F)c(Cl)c3)CC2)cc1 | · | 1 | -6% | 0% | -14% | -1% | ·
CCOc1ccccc1-c1n[nH]c(=S)o1 | 0% | · | -5% | -3% | 8% | -3% | ·
O=c1c2ccccc2oc2ccc(-c3ccc4[nH]ccc4c3)cc12 | · | 11 | -3% | -15% | -16% | -13% | ·

High-throughput results (PubChem BioAssay)
